{"source": "paper PMC12820563", "about": "“FoxP3 forms a head-to-head dimer in vivo and stabilizes its multimerization on adjacent microsatellites”", "note": "In all, about 16,000 sequences were measured (“rpm ratio (pull-down/input)”: median about 0.5, highest 2% from about 5.5 on). The sample as a whole holds a higher share of the highest values than the screen did."}
{"biological_target": "T1, MBP-FoxP3dN (Mus musculus, UniProt Q99JB6 188-423)", "T1 sequence": "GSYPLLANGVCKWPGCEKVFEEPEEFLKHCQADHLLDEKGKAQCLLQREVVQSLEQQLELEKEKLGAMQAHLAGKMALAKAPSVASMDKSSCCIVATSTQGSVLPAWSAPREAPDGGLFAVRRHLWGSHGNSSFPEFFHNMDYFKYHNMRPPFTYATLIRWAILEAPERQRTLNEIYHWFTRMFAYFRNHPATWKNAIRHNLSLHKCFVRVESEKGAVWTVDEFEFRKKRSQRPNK", "assay": "PD-seq (MBP pull-down with sequencing); 20 mM Tris-HCl pH 7.5, 100 mM NaCl, 1.5 mM MgCl2, 0.4 uM protein, 0.1 uM dsDNA library, 30 min, room temperature, amylose pull-down; high values mean tight binding", "details": "protein: recombinant; tags: His6-MBP; chain copies: 2; dsDNA, one strand shown", "method_in_brief": "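E. coli-expressed mouse FoxP3 or FoxP1 fragment, N-terminus removed and tagged with His6-MBP, was used at 0.4 µM against 0.1 µM of a Klenow-filled degenerate double-stranded DNA library. After 30 min at room temperature in Tris pH 7.5 buffer with NaCl and MgCl2, complexes were pulled down on amylose resin and washed three times. Binding is pull-down over input reads-per-million enrichment from pooled replicates of the proteinase K-released, PCR-barcoded, Illumina-sequenced DNA.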"}
{"sequence": "GATGATTGTTCTCCCAGCTGATGAATTATGATGGTCGAGTAAACAAATTTTCCTAATCTTTCTGTTCAAGCGCCATCTAC", "binding signal": "1.33 RPM ratio (pull-down/input)"}
{"sequence": "GATGATTGTTCTCCCAGCTGATGAATTTTTGTTCTCGAGTAAACAAATTTTCCTAATCTTTCTGTTCAAGCGCCATCTAC", "binding signal": "0.494 RPM ratio (pull-down/input)"}
{"sequence": "GATGATTGTTCTCCCAGCTGATGAATTGTTTACTTCGAGTAAACAAATTTTCCTAATCTTTCTGTTCAAGCGCCATCTAC", "binding signal": "7.35 RPM ratio (pull-down/input)"}
{"sequence": "GATGATTGTTCTCCCAGCTGATGAATTCCGGCGTTCGAGTAAACAAATTTTCCTAATCTTTCTGTTCAAGCGCCATCTAC", "binding signal": "1.07 RPM ratio (pull-down/input)"}
{"sequence": "GATGATTGTTCTCCCAGCTGATGAATTGTATCTGTCGAGTAAACAAATTTTCCTAATCTTTCTGTTCAAGCGCCATCTAC", "binding signal": "1.2 RPM ratio (pull-down/input)"}
{"sequence": "GATGATTGTTCTCCCAGCTGATGAATTCGCGGCATCGAGTAAACAAATTTTCCTAATCTTTCTGTTCAAGCGCCATCTAC", "binding signal": "0.76 RPM ratio (pull-down/input)"}
{"sequence": "GATGATTGTTCTCCCAGCTGATGAATTTCGCATTTCGAGTAAACAAATTTTCCTAATCTTTCTGTTCAAGCGCCATCTAC", "binding signal": "6.94 RPM ratio (pull-down/input)"}
{"sequence": "GATGATTGTTCTCCCAGCTGATGAATTCTAGCCTTCGAGTAAACAAATTTTCCTAATCTTTCTGTTCAAGCGCCATCTAC", "binding signal": "1.89 RPM ratio (pull-down/input)"}
{"sequence": "GATGATTGTTCTCCCAGCTGATGAATTCGTGGTTTCGAGTAAACAAATTTTCCTAATCTTTCTGTTCAAGCGCCATCTAC", "binding signal": "1.35 RPM ratio (pull-down/input)"}
{"sequence": "GATGATTGTTCTCCCAGCTGATGAATTGCTTTTCTCGAGTAAACAAATTTTCCTAATCTTTCTGTTCAAGCGCCATCTAC", "binding signal": "1.42 RPM ratio (pull-down/input)"}
{"sequence": "GATGATTGTTCTCCCAGCTGATGAATTGGGAACGTCGAGTAAACAAATTTTCCTAATCTTTCTGTTCAAGCGCCATCTAC", "binding signal": "0.31 RPM ratio (pull-down/input)"}
{"sequence": "GATGATTGTTCTCCCAGCTGATGAATTGTTTTCGTCGAGTAAACAAATTTTCCTAATCTTTCTGTTCAAGCGCCATCTAC", "binding signal": "3.95 RPM ratio (pull-down/input)"}
{"sequence": "GATGATTGTTCTCCCAGCTGATGAATTTTGCAATTCGAGTAAACAAATTTTCCTAATCTTTCTGTTCAAGCGCCATCTAC", "binding signal": "5.75 RPM ratio (pull-down/input)"}
{"sequence": "GATGATTGTTCTCCCAGCTGATGAATTTGTATTGTCGAGTAAACAAATTTTCCTAATCTTTCTGTTCAAGCGCCATCTAC", "binding signal": "6.39 RPM ratio (pull-down/input)"}
{"sequence": "GATGATTGTTCTCCCAGCTGATGAATTTAGGGCTTCGAGTAAACAAATTTTCCTAATCTTTCTGTTCAAGCGCCATCTAC", "binding signal": "0.514 RPM ratio (pull-down/input)"}
{"sequence": "GATGATTGTTCTCCCAGCTGATGAATTAACGGATTCGAGTAAACAAATTTTCCTAATCTTTCTGTTCAAGCGCCATCTAC", "binding signal": "0.29 RPM ratio (pull-down/input)"}
{"sequence": "GATGATTGTTCTCCCAGCTGATGAATTGATCTTGTCGAGTAAACAAATTTTCCTAATCTTTCTGTTCAAGCGCCATCTAC", "binding signal": "0.293 RPM ratio (pull-down/input)"}
{"sequence": "GATGATTGTTCTCCCAGCTGATGAATTCCTCGCATCGAGTAAACAAATTTTCCTAATCTTTCTGTTCAAGCGCCATCTAC", "binding signal": "0.768 RPM ratio (pull-down/input)"}
{"sequence": "GATGATTGTTCTCCCAGCTGATGAATTGAGTACTTCGAGTAAACAAATTTTCCTAATCTTTCTGTTCAAGCGCCATCTAC", "binding signal": "0.524 RPM ratio (pull-down/input)"}
{"sequence": "GATGATTGTTCTCCCAGCTGATGAATTTTTGGCATCGAGTAAACAAATTTTCCTAATCTTTCTGTTCAAGCGCCATCTAC", "binding signal": "0.785 RPM ratio (pull-down/input)"}
{"sequence": "GATGATTGTTCTCCCAGCTGATGAATTTATTTATTCGAGTAAACAAATTTTCCTAATCTTTCTGTTCAAGCGCCATCTAC", "binding signal": "5.86 RPM ratio (pull-down/input)"}
{"sequence": "GATGATTGTTCTCCCAGCTGATGAATTCGCCGCATCGAGTAAACAAATTTTCCTAATCTTTCTGTTCAAGCGCCATCTAC", "binding signal": "0.966 RPM ratio (pull-down/input)"}
{"sequence": "GATGATTGTTCTCCCAGCTGATGAATTCGTCGTCTCGAGTAAACAAATTTTCCTAATCTTTCTGTTCAAGCGCCATCTAC", "binding signal": "1.31 RPM ratio (pull-down/input)"}
{"sequence": "GATGATTGTTCTCCCAGCTGATGAATTAACTTAGTCGAGTAAACAAATTTTCCTAATCTTTCTGTTCAAGCGCCATCTAC", "binding signal": "0.295 RPM ratio (pull-down/input)"}
{"sequence": "GATGATTGTTCTCCCAGCTGATGAATTGCTAACTTCGAGTAAACAAATTTTCCTAATCTTTCTGTTCAAGCGCCATCTAC", "binding signal": "0.723 RPM ratio (pull-down/input)"}
{"sequence": "GATGATTGTTCTCCCAGCTGATGAATTGTTATTTTCGAGTAAACAAATTTTCCTAATCTTTCTGTTCAAGCGCCATCTAC", "binding signal": "4.89 RPM ratio (pull-down/input)"}
{"sequence": "GATGATTGTTCTCCCAGCTGATGAATTCAGGACCTCGAGTAAACAAATTTTCCTAATCTTTCTGTTCAAGCGCCATCTAC", "binding signal": "0.26 RPM ratio (pull-down/input)"}
{"sequence": "GATGATTGTTCTCCCAGCTGATGAATTCTGCATCTCGAGTAAACAAATTTTCCTAATCTTTCTGTTCAAGCGCCATCTAC", "binding signal": "6.75 RPM ratio (pull-down/input)"}
{"sequence": "GATGATTGTTCTCCCAGCTGATGAATTGCCTTTTTCGAGTAAACAAATTTTCCTAATCTTTCTGTTCAAGCGCCATCTAC", "binding signal": "1.02 RPM ratio (pull-down/input)"}
{"sequence": "GATGATTGTTCTCCCAGCTGATGAATTCGAACTTTCGAGTAAACAAATTTTCCTAATCTTTCTGTTCAAGCGCCATCTAC", "binding signal": "0.271 RPM ratio (pull-down/input)"}
{"sequence": "GATGATTGTTCTCCCAGCTGATGAATTTGCGTCGTCGAGTAAACAAATTTTCCTAATCTTTCTGTTCAAGCGCCATCTAC", "binding signal": "2.28 RPM ratio (pull-down/input)"}
{"sequence": "GATGATTGTTCTCCCAGCTGATGAATTTTGAGCATCGAGTAAACAAATTTTCCTAATCTTTCTGTTCAAGCGCCATCTAC", "binding signal": "0.906 RPM ratio (pull-down/input)"}
